Experimental findings from PubChem BioAssay (EPA / NIEHS) are described below.

In general, AC50 refers to the concentration at which the activity in the assay is half-maximal.

SMILES strings stand for the structures. Several values for one entry are separate records, joined by “and”; a condition that tells them apart may be missing. Equal values may be shown once. Results filed as inconclusive are left out. Activity calls are given as the source filed them. How the source made its calls, unless noted: active means hit-call score of the fitted dose curve at least 0.9, where 1 is the maximum; inconclusive means response in the unintended direction; inactive means score below 0.9.

Read-out in test [1]: UDP glucuronosyltransferase (UGT1A6), UGT1A6 (gene 54578)
The test is described as follows: LTEA_HepaRG_UGT1A6: Life Technologies and Expression Analysis (LTEA) Assay for UDP glucuronosyltransferase (UGT1A6) using HepaRG (AID 2283539; active means hit-call score of the fitted dose curve at least 0.9, where 1 is the maximum; inactive means score below 0.9). The note with it: mRNA level, 48 h; actives raise or lower the signal. In a few lines: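 Endpoint is UGT1A6 transcript induction or loss in a human liver cell line, quantified by TaqMan qRT-PCR 48 h after dosing. Concentrations ran from 100 uM downward in half-log steps in 0.5% DMSO; activity was fitted in both directions versus vehicle.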

Read-out in test [2]: X-box binding protein 1 (XBP1), XBP1 (gene 7494)
The test is described as follows: LTEA_HepaRG_XBP1: Life Technologies and Expression Analysis (LTEA) Assay for X-box binding protein 1 (XBP1) using HepaRG (AID 2283540; active means hit-call score of the fitted dose curve at least 0.9, where 1 is the maximum; inactive means score below 0.9). Particulars: mRNA level, 48 h; actives raise or lower the signal. The method, boiled down: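 Human HepaRG monolayers receive test chemical for 48 h across an eight-point half-log series starting at 100 uM. XBP1 mRNA gain or loss is scored against DMSO by qRT-PCR.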

Test [3] is described as follows: LTEA_HepaRG_LDH_cytotoxicity: Cytotoxicity Assessment in the Life Technologies and Expression Analysis (LTEA) Assay (AID 2283563).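 On AC50: LDH activity released into spent culture medium as a marker of cell death.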 The method, boiled down: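 Human HepaRG hepatic cells are treated with test chemicals for 48 h at up to 100 uM in 0.5% DMSO. Cytotoxicity is scored from medium LDH against the vehicle control.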
Test [4] can be described thus: ATG_XTT_Cytotoxicity: Cytotoxicity Assessment in the Attagene TRANS-FACTORIAL HepG2 Assay (AID 2283584). The method, boiled down: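 Transfect HepG2 with GAL4-UAS reporter units, dose compound, incubate 24 h, then measure viable cell number by XTT. Fit concentration response against DMSO baseline.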
Test [5] addresses Cellular tumor antigen p53 (Homo sapiens) (UniProt P04637). The test is described as follows: TOX21_p53_BLA_p2_ratio: Tox21 HCT-116 p53 Agonism Beta-lactamase Assay, Ratio, Phase 2 (AID 2283592). In a few lines:
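An inducible beta-lactamase reporter in HCT116 cells signals p53 pathway activation. After 16 h chemical exposure at 37C, cells load CCF4-AM substrate for 2 h at room temperature; activity is the cleaved/uncleaved emission ratio relative to DMSO.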

The target is the same in test [6]. The test is described as follows: TOX21_p53_BLA_p3_ratio: Tox21 HCT-116 p53 Agonism Beta-lactamase Assay, Ratio, Phase 3 (AID 2283596). The method, boiled down:
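HCT116 p53-bla cells (4000/well) given compound in DMSO (217-fold dilution) after 5 h, incubated 16 h at 37C. CCF4-AM substrate 2 h at room temperature; 460/530 nm emission ratio, gain fitted against DMSO.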

Test [7] is described as follows: TOX21_p53_BLA_p4_viability: Viability Assessment in the Tox21 HCT-116 p53 Agonism Beta-lactamase Assay, Phase 4 (AID 2283597).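 Further: hits lower the luminescence signal meaning cytotoxicity.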 In a few lines: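 Compound exposure of HCT116 cells lasts 16 h at 37C, 5% CO2, with DMSO stocks diluted 217-fold. Cellular ATP is then quantified by CellTiter-Glo luminescence after 30 min at room temperature.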
The target in test [8] is Cellular tumor antigen p53 (Homo sapiens) (UniProt P04637). The test is described as follows: TOX21_p53_BLA_p5_ratio: Tox21 HCT-116 p53 Agonism Beta-lactamase Assay, Ratio, Phase 5 (AID 2283599). The method, boiled down:
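HCT-116 p53-bla cells (4000/well) plated 5 h, dosed with compound (217-fold DMSO dilution) for 16 h at 37 C; CCF4-AM substrate 2 h at room temperature. Activity is the 460/530 nm emission ratio (405 nm excitation), fitted in gain-of-signal direction versus DMSO.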

The target is the same in test [9]. The test is described as follows: TOX21_p53_BLA_p4_ratio: Tox21 HCT-116 p53 Agonism Beta-lactamase Assay, Ratio, Phase 4 (AID 2283601). The method, boiled down:
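HCT-116 p53 beta-lactamase reporter cells (4000/well) preincubated 5 h, then compound (217-fold dilution of DMSO stock) for 16 h at 37C. CCF4-AM substrate added 2 h at room temperature; 460/530 nm emission ratio fitted upward versus DMSO.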

Test [10] in a line: Tanguay_ZF_120hpf_MORT_legacy: (Legacy) Oregon State University Tanguay Lab 120 Hour Post-fertilization zebrafish Assay for Mortality (AID 2283633). The method, boiled down:
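Mortality endpoint from a multiplexed whole-embryo zebrafish screen. Dechorionated wild-type embryos received compound at 6 hpf and remained under static exposure at 28C until 120 hpf, with death noted as a present/absent call.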

The nature of test [11]: Tanguay_ZF_120hpf_YSE_legacy: (Legacy) Oregon State University Tanguay Lab 120 Hour Post-fertilization zebrafish Assay for Yolk Sac Edema (AID 2283634). The method, boiled down:
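Readout: presence or absence of yolk sac edema at 120 hpf, fitted upward against DMSO controls. Exposure ran statically from 6 hpf in dechorionated embryos kept at 28C.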

A short description of test [12]: Tanguay_ZF_120hpf_AXIS_legacy: (Legacy) Oregon State University Tanguay Lab 120 Hour Post-fertilization zebrafish Assay for Body Axis Malformation (AID 2283635). The method, boiled down: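 Static 6–120 hpf chemical exposure of dechorionated wild-type 5D zebrafish, one per well at 28C; morphology endpoint scored binary at 120 hpf relative to DMSO control.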
The nature of test [13]: Tanguay_ZF_120hpf_EYE_legacy: (Legacy) Oregon State University Tanguay Lab 120 Hour Post-fertilization zebrafish Assay for Eye Malformation (AID 2283636).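 Further: binary presence or absence of eye malformation scored by brightfield in 120 hpf larvae.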 The method, boiled down: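 Dechorionated Tropical 5D zebrafish embryos, one per well from 6 hpf, static exposure to 120 hpf at 28C, 0.64% DMSO. Eye malformation scored present/absent by brightfield; dead embryos not scored.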

Test [14] can be described thus: Tanguay_ZF_120hpf_SNOU_legacy: (Legacy) Oregon State University Tanguay Lab 120 Hour Post-fertilization zebrafish Assay for Snout Malformation (AID 2283637). The method, boiled down:
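Dechorionated tropical 5D wild-type zebrafish embryos exposed statically from 6 to 120 hpf at 28C, one per well, in 0.64% DMSO. Snout malformation scored as present/absent by brightfield at 120 hpf; dead embryos not scored.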

Test [15] in a line: Tanguay_ZF_120hpf_JAW_legacy: (Legacy) Oregon State University Tanguay Lab 120 Hour Post-fertilization zebrafish Assay for Jaw Malformation (AID 2283638). The method, boiled down: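 Static waterborne exposure of dechorionated wild-type (Tropical 5D) zebrafish from 6 to 120 hpf at 28C, 0.64% DMSO vehicle; 5uM trimethyltin chloride served as positive control. Jaw morphology recorded as binary at 120 hpf.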

Test [16] is described as follows: Tanguay_ZF_120hpf_PE_legacy: (Legacy) Oregon State University Tanguay Lab 120 Hour Post-fertilization zebrafish Assay for Pericardial Edema (AID 2283640). In a few lines:
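Read-out is the presence or absence of pericardial edema at 120 hpf under brightfield, with gain of signal fitted against DMSO controls. Larvae (5D wild-type) were statically exposed at 28C with 0.64% final DMSO.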

Test [17] is described as follows: TOX21_p53_BLA_p2_viability: Viability Assessment in the Tox21 HCT-116 p53 Agonism Beta-lactamase Assay, Phase 2 (AID 2283591).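 Further: actives lower the ATP signal meaning cytotoxicity.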 In a few lines:
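HCT116 p53-bla cells, 4000/well, dosed after 5 h plating (217-fold dilution of DMSO stocks) and incubated 16 h at 37C. Viability taken as cellular ATP by CellTiter-Glo luminescence after 30 min RT; signal loss marks cytotoxicity.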

Test [18] can be described thus: TOX21_p53_BLA_p3_viability: Viability Assessment in the Tox21 HCT-116 p53 Agonism Beta-lactamase Assay, Phase 3 (AID 2283593).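 Further: cells exposed to compound for 16 h before reading.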 In a few lines:
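HCT116 cells, 4000/well, dosed 5 h after plating by pin transfer (217-fold dilution from DMSO stock) and incubated 16 h at 37C, 5% CO2. Viability read as ATP luminescence with CellTiter-Glo after 30 min at room temperature.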

A short description of test [19]: TOX21_p53_BLA_p5_viability: Viability Assessment in the Tox21 HCT-116 p53 Agonism Beta-lactamase Assay, Phase 5 (AID 2283600). The method, boiled down:
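Counter-readout for cytotoxicity: ATP-dependent luminescence from CellTiter-Glo, read in the beta-lactamase wells after 30 min at RT, following a 16 h compound exposure at 37C.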

A short description of test [20]: Tanguay_ZF_120hpf_OTIC_legacy: (Legacy) Oregon State University Tanguay Lab 120 Hour Post-fertilization zebrafish Assay for Otic Vesicle Malformation (AID 2283639). In a few lines: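 Tropical 5D wild-type zebrafish embryos were exposed statically in sealed, foil-covered plates at 28C until 120 hpf, with 0.64% (vol/vol) DMSO final. Otic vesicle malformation was scored present/absent by brightfield microscopy, with DMSO as baseline.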

Chain of Cellular tumor antigen p53 (Homo sapiens) (P04637 whole entry, looked up): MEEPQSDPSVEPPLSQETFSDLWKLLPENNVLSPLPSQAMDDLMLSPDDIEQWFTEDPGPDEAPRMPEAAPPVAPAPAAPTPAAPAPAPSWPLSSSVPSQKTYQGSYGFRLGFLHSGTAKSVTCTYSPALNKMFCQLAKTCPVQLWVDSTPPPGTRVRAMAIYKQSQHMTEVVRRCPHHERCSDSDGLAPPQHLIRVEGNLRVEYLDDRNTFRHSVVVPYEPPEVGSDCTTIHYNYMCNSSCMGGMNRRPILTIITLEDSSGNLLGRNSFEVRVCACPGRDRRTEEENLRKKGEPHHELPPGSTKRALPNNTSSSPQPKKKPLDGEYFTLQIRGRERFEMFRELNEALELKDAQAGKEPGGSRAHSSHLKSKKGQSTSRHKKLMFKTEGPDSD

With `CSC(=O)c1cccc2nnsc12`, the molecule was called inactive in [1], in test [2], in [3], in test [4], in [5] and in test [6]. Besides, the call in test [7], in [8], in test [9], in test [10], in [11] and in [12] was inactive. In addition, the result in [13], in [14], in [15] and in test [16] was inactive.

Regarding `C[C@]12CC[C@@H]3c4ccc(O)cc4C[C@@H](CCCCCCCCCS(=O)CCCC(F)(F)C(F)(F)F)[C@H]3[C@@H]1CC[C@@H]2O` (some centres not stated), the AC50 is 50 µM (active) in test [1] and 49.3 nM (active) in test [2]. For the same molecule, the molecule was called inactive in test [3], in test [4], in [17], in test [5], in test [18] and in test [6]. The result in test [7], in [8], in [19], in [9], in test [10] and in test [11] was inactive. In addition, the molecule was classed as inactive in [12], in [13], in test [14], in test [15] and in test [20].

As for `COCCO`, the molecule was classed as inactive in test [1], in [2], in test [3], in test [4], in [5] and in test [6]. The outcome in test [8], in test [19], in test [10], in test [12], in test [13] and in [14] was inactive. The molecule was called inactive in test [15], in test [20] and in test [16].

For the molecule `S=C(S)NCCNC(=S)S.[Mn+2].[S-]C([S-])=NCCN=C([S-])[S-].[Zn+2]`, the half-maximal activity concentration (AC50) in test [1] is 2.12 µM (active) and 1.74 µM (active); in test [2], 908 nM (active) and 953 nM (active); in test [3], 1.58 µM (active) and 1.57 µM (active) and 1.84 µM (active). The outcome in test [4], in [10], in test [11], in [12], in [13] and in test [14] was inactive. Moreover, the call in test [15], in [20] and in test [16] was inactive.

Take `C#CCOC(=O)[C@@H](C)Oc1ccc(Oc2ncc(Cl)cc2F)cc1`: the outcome in test [1], in test [2], in [3], in [17], in test [5] and in test [18] was inactive. The result in test [6], in test [7], in test [8], in [19], in [9] and in [10] was inactive. Also, the molecule was called inactive in test [11], in [12], in [13], in test [14], in test [15] and in [20]. Besides, in test [16], the outcome was inactive.

Regarding `C[C@]12C[C@H](O)[C@H]3[C@@H](CCC4=CC(=O)CC[C@@]43C)[C@@H]1CC[C@@H]2C(=O)CO`, the molecule was called inactive in test [1], in test [2], in test [3], in test [4], in [17] and in test [5]. The result in test [18], in test [6], in test [7], in test [8], in test [9] and in test [10] was inactive. The molecule was called inactive in test [11], in test [12], in [13], in test [14], in [15] and in test [20]. For the same molecule, in [16], the molecule was called inactive.

Take `CCN(CC)C(=O)c1cccc(C)c1`: the outcome in [1], in test [2], in [3], in [4], in test [10] and in [11] was inactive. For the same molecule, the molecule was classed as inactive in [12], in [13], in test [14], in test [15], in test [20] and in test [16].
